From the OligoGym collection

Biological target: CHRNE
Experiment: pooled miR-30 sensor sort-seq; sequence = guide strand
Settings: shRNA

Going from TAGTGGTGAGAGTCTCCTCTTT to TAGGTGACCTCCACTGCGCAGA, the sensor-assay potency score (higher = more potent) falls from -0.541 to -0.727.

First: TTCAGTATCAGCTCCTCCGCGC
Second: TTAATGACGTAGAAGAGCGGCT
The sensor-assay potency score (higher = more potent) of the first is higher: -0.412 for the first, -0.711 for the second.

Going from TTCCAGCACAATCTCTGGCAGC to TCTTGTTGATGGTCTTGCCGTC, the sensor-assay potency score (higher = more potent) rises from -0.813 to 0.0404.

Compared with TTGATGGTCTTGCCGTCGTTGT, ATCTTGTTGATGGTCTTGCCGT is higher in sensor-assay potency score (higher = more potent): -1.26 for the first, -1.25 for the second.

First: TAGAAGAGCGGCTTCCGGCGGA
Second: ATGACGAAAATAAGGAACCTGC
The sensor-assay potency score (higher = more potent) of the first is higher: 0.192 for the first, -1.05 for the second.

First: TTTTTCAAAATCAATTTCCTAC
Second: TTGTTTTCCAGCACAATCTCTG
The sensor-assay potency score (higher = more potent) of the first is higher: -0.288 for the first, -0.404 for the second.

Going from TAGATGACGTCAGTCTCCCCTG to TAATCCTGCCAATCGATTCCAA, the sensor-assay potency score (higher = more potent) falls from -0.628 to -0.67.

Compared with TTTTCCAGCACAATCTCTGGCA, TTCACGGCATCCACACAGCAGC is lower in sensor-assay potency score (higher = more potent): -0.449 for the first, -0.899 for the second.

With TGTGTCGATGTCGATCTTGTTG the sensor-assay potency score (higher = more potent) was -0.832.

Biological target: CHST7
Experiment: as above
Settings: shRNA

Going from ATACAAGTAGAAAACGTCCGGG to TACCAAATCACATCTCTTCTTT, the sensor-assay potency score (higher = more potent) falls from 0.117 to -0.0966.

Going from TTGGTAGCAAGTCAAGTCCCAG to TAGATGTGCTGCTTCTCGCGAG, the sensor-assay potency score (higher = more potent) rises from -1.13 to -0.296.

First: TTGGGAACCGAGGAGACTGGTT
Second: TACAAGTAGAAAACGTCCGGGT
The sensor-assay potency score (higher = more potent) of the first is lower: -0.796 for the first, 0.0569 for the second.

First: AACAGCAGCGCGAACTTGCAGT
Second: TAAATATCCACATTGCACTGTC
The sensor-assay potency score (higher = more potent) of the first is lower: -0.918 for the first, 0.728 for the second.

TCCTTGATGACCACCACCGGGT and TTTTCGTCCAGACACCTGCTGG are the same in sensor-assay potency score (higher = more potent): -1.07 for the first, -1.07 for the second.

TTACTGGAAACTTCATCTCAAC was tested, and the sensor-assay potency score (higher = more potent) was -1.13.

Biological target: CHSY1
Experiment: as above
Settings: shRNA

Going from TTTTGCTGAAAGTCTGCTGTAA to TGTATTTGCTCGACATCGCTGA, the sensor-assay potency score (higher = more potent) rises from -0.0624 to 0.246.

Compared with TTGAAGTCAATGATGCGCCCTC, TAAATCTCACAAACATGTCGAA is lower in sensor-assay potency score (higher = more potent): -0.291 for the first, -0.309 for the second.

First: TTAACAATCACAACAGAACATT
Second: TTTATCTTTGGGTTCTTTGTGC
The sensor-assay potency score (higher = more potent) of the first is lower: -1.42 for the first, 0.332 for the second.

Going from TTCTTTGTGCTCACTCTTCGAC to TTGTGCTCACTCTTCGACCCAG, the sensor-assay potency score (higher = more potent) falls from -0.347 to -0.424.

First: TTTCCCACTATAAACAATCTTT
Second: TTTTACTGTAACTTGGATCATT
The sensor-assay potency score (higher = more potent) of the first is lower: -0.597 for the first, -0.393 for the second.

Going from TTGTCTTGGACCATGTTCTGTA to TTGCTCGACATCGCTGAAGGAA, the sensor-assay potency score (higher = more potent) falls from 0.134 to -0.494.
